Compounds without any hit were thinned out: in the full panel of roughly 83,000, 20% have a hit.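 How to read the values: 0–100, growth inhibition (40 = 60% inhibited); 0, no net growth; -100 to 0, cell death (-40 = 40% of starting cells died; -100 = all dead).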 Calls of active or inactive are those of the source. Rule for the calls: active = growth percent below 10; inactive = the rest.
Legend:
Experiment in all cases: NCI-60 one-dose screen, 48 h (100 = growth as untreated, 0 = no growth, -100 = all killed)
Conditions in all cases: 10 µM unless noted
NCI-H23 lung = test system: NCI-H23 lung
NCI-H226 lung = test system: NCI-H226 lung
NCI-H322M lung = test system: NCI-H322M lung
HOP-62 NSCLC = test system: HOP-62 NSCLC
HOP-92 NSCLC = test system: HOP-92 NSCLC
NCI-H522 lung = test system: NCI-H522 lung
A549/ATCC NSCLC = test system: A549/ATCC NSCLC
786-0 renal = test system: 786-0 renal
COLO 205 colon = test system: COLO 205 colon
DU-145 prostate = test system: DU-145 prostate
K-562 leukemia = test system: K-562 leukemia
MALME-3M melanoma = test system: MALME-3M melanoma
MDA-MB-231 breast = test system: MDA-MB-231 breast
RXF 393 renal = test system: RXF 393 renal
SF-268 CNS = test system: SF-268 CNS
SF-295 CNS = test system: SF-295 CNS
SF-539 CNS = test system: SF-539 CNS
UACC-257 melanoma = test system: UACC-257 melanoma
M14 melanoma = test system: M14 melanoma
NCI-H460 lung = test system: NCI-H460 lung

Measured: growth

COc1ccc(C(=O)CSc2nc(-c3cc(OC)ccc3OC)cc(-c3ccc(Cl)cc3)c2C#N)cc1
active: NCI-H226 lung -2.99% | MALME-3M melanoma -6.38%
inactive: NCI-H23 lung 44.1% | NCI-H322M lung 67.9% | HOP-62 NSCLC 39.9% | HOP-92 NSCLC 43.9% | NCI-H522 lung 27.6% | A549/ATCC NSCLC 56.5% | 786-0 renal 23.7% | COLO 205 colon 65.2% | DU-145 prostate 65.9% | K-562 leukemia 77.9% | MDA-MB-231 breast 33.2% | RXF 393 renal 26.5% | SF-268 CNS 59.2% | SF-295 CNS 18.5% | SF-539 CNS 30.5% | UACC-257 melanoma 58% | M14 melanoma 48.6%

COc1ccc(-c2nc3sccn3c2/C=C/C(=O)c2ccc3c(c2)OCO3)cc1
inactive: NCI-H23 lung 99.7% | NCI-H226 lung 84.7% | NCI-H322M lung 88.5% | HOP-62 NSCLC 97.5% | NCI-H460 lung 108% | NCI-H522 lung 57.8% | A549/ATCC NSCLC 95% | 786-0 renal 96.8% | COLO 205 colon 211% | DU-145 prostate 113% | MALME-3M melanoma 84.6% | MDA-MB-231 breast 76.3% | RXF 393 renal 117% | SF-268 CNS 100% | SF-295 CNS 97.1% | SF-539 CNS 84.6% | UACC-257 melanoma 95.8% | M14 melanoma 103%

COc1cc(/C=C\c2cc(OC)c(OC)c(OC)c2)cc(N)c1OC
inactive: NCI-H23 lung 83.6% | NCI-H226 lung 97.8% | NCI-H322M lung 81.3% | HOP-62 NSCLC 79.8% | HOP-92 NSCLC 78.4% | NCI-H522 lung 58.6% | A549/ATCC NSCLC 93.1% | 786-0 renal 82.3% | COLO 205 colon 104% | DU-145 prostate 110% | MALME-3M melanoma 77.9% | MDA-MB-231 breast 88.6% | RXF 393 renal 105% | SF-268 CNS 93.3% | SF-295 CNS 73.7% | SF-539 CNS 84.3% | UACC-257 melanoma 87.5% | M14 melanoma 66.1%

CCOC(=O)c1cc(C(=O)c2ccc(OC)c(OC)c2)n2ccc(/C=C/c3cc[n+](CC(=O)c4ccc(OC)c(OC)c4)cc3)cc12
inactive: NCI-H23 lung 93.5% | NCI-H226 lung 99.2% | NCI-H322M lung 99% | HOP-62 NSCLC 101% | NCI-H460 lung 98.6% | NCI-H522 lung 85.5% | A549/ATCC NSCLC 95.9% | COLO 205 colon 114% | DU-145 prostate 96.3% | K-562 leukemia 78.2% | MALME-3M melanoma 97.3% | MDA-MB-231 breast 89.4% | RXF 393 renal 111% | SF-268 CNS 99.5% | SF-295 CNS 102% | SF-539 CNS 87.3% | UACC-257 melanoma 98.7%

O=C(/C=C/c1c(-c2ccc(Cl)cc2)nn(-c2ccccc2)c1C(F)(F)F)c1ccc(Cl)cc1
inactive: NCI-H23 lung 80.8% | NCI-H226 lung 101% | NCI-H322M lung 93.3% | HOP-62 NSCLC 90.9% | HOP-92 NSCLC 65.1% | NCI-H522 lung 78.9% | A549/ATCC NSCLC 81.3% | 786-0 renal 95.9% | COLO 205 colon 110% | DU-145 prostate 108% | MALME-3M melanoma 104% | MDA-MB-231 breast 79.5% | RXF 393 renal 88.4% | SF-268 CNS 105% | SF-295 CNS 96.5% | SF-539 CNS 102% | UACC-257 melanoma 104% | M14 melanoma 90.5%

COC(=O)C1=C(C(=O)ON)C2C=CC1(C(Cc1ccccc1)Nc1ccccc1)O2 (stereo not drawn)
inactive: NCI-H23 lung 89.4% | NCI-H226 lung 107% | NCI-H322M lung 93.3% | HOP-62 NSCLC 105% | HOP-92 NSCLC 46.5% | A549/ATCC NSCLC 96.1% | 786-0 renal 93% | DU-145 prostate 73.9% | MDA-MB-231 breast 103% | RXF 393 renal 92.1% | SF-268 CNS 95% | SF-295 CNS 103% | SF-539 CNS 90% | UACC-257 melanoma 87.8% | M14 melanoma 76.3%
active: NCI-H522 lung -77.4% | COLO 205 colon -72% | K-562 leukemia -1.55% | MALME-3M melanoma -74%

CCCCOc1ccc(/C=N/Nc2cc(C)nc3ccc(Br)cc23)cc1
active: 786-0 renal -83.7% | COLO 205 colon -58.5% | K-562 leukemia -2.5% | MALME-3M melanoma -66.9% | RXF 393 renal -72% | SF-295 CNS -80.3% | SF-539 CNS -79.3% | M14 melanoma 4.9%
inactive: NCI-H23 lung 74.9% | NCI-H226 lung 90.2% | NCI-H322M lung 76.9% | HOP-62 NSCLC 82.5% | HOP-92 NSCLC 68% | NCI-H522 lung 76.9% | A549/ATCC NSCLC 34.5% | DU-145 prostate 16.4% | MDA-MB-231 breast 48.5% | SF-268 CNS 88.3% | UACC-257 melanoma 96.3%

N#C/C(=C\c1ccccn1)c1nc2cc(Cl)ccc2s1
inactive: NCI-H23 lung 72.1% | NCI-H226 lung 67.9% | NCI-H322M lung 87.1% | HOP-62 NSCLC 63.5% | HOP-92 NSCLC 55.8% | NCI-H522 lung 63.4% | A549/ATCC NSCLC 78.1% | COLO 205 colon 101% | DU-145 prostate 92.8% | K-562 leukemia 48.3% | MALME-3M melanoma 87.5% | MDA-MB-231 breast 61.3% | RXF 393 renal 60.3% | SF-268 CNS 68.8% | SF-295 CNS 94.4% | SF-539 CNS 63.1% | UACC-257 melanoma 91.8%

CCCOC(=O)N[C@H]1CCc2cc(OC)c(OC)c(OC)c2-c2ccc(SC)c(=O)cc21
active: COLO 205 colon 1.57% | DU-145 prostate -18.3% | K-562 leukemia 7.7% | MDA-MB-231 breast -8.18% | SF-539 CNS -21.5% | M14 melanoma 6.23%
inactive: NCI-H23 lung 35% | NCI-H226 lung 13% | NCI-H322M lung 32.7% | HOP-62 NSCLC 39.3% | HOP-92 NSCLC 34.9% | NCI-H522 lung 21.5% | A549/ATCC NSCLC 22.6% | 786-0 renal 24.1% | MALME-3M melanoma 35.4% | RXF 393 renal 19.5% | SF-268 CNS 22.6% | SF-295 CNS 17.3% | UACC-257 melanoma 71.8%

O=C(CCN1CCCC1)Nc1ccc2c(NCCCc3ccccc3)c3ccccc3nc2c1
active: NCI-H522 lung -49.9% | COLO 205 colon -50.4% | DU-145 prostate -52.6% | K-562 leukemia -7.07% | MALME-3M melanoma -90.7% | MDA-MB-231 breast -24.3% | RXF 393 renal 5.65% | M14 melanoma -61.5%
inactive: NCI-H23 lung 14.8% | NCI-H226 lung 42.3% | NCI-H322M lung 16.6% | HOP-62 NSCLC 24.7% | HOP-92 NSCLC 21.5% | A549/ATCC NSCLC 15.5% | 786-0 renal 24.9% | SF-268 CNS 21% | SF-295 CNS 46.9% | SF-539 CNS 13.7% | UACC-257 melanoma 14.7%

CSc1nc2sc3cccc(Cl)c3n2c(=N)c1C#N
inactive: NCI-H23 lung 90.5% | NCI-H226 lung 93.5% | NCI-H322M lung 99.8% | HOP-62 NSCLC 97% | NCI-H460 lung 102% | NCI-H522 lung 78.9% | A549/ATCC NSCLC 100% | COLO 205 colon 56.1% | DU-145 prostate 105% | K-562 leukemia 106% | MALME-3M melanoma 95.3% | MDA-MB-231 breast 90.1% | RXF 393 renal 131% | SF-268 CNS 102% | SF-295 CNS 108% | SF-539 CNS 109% | UACC-257 melanoma 108% | M14 melanoma 102%

COc1ccc(C(=O)C2C(C#N)C(C#N)C3C=Cc4ccccc4N32)cc1 (stereo not drawn)
inactive: NCI-H23 lung 37.9% | NCI-H226 lung 77.6% | NCI-H322M lung 53.5% | HOP-62 NSCLC 30.1% | NCI-H460 lung 19.1% | A549/ATCC NSCLC 29.9% | DU-145 prostate 24.2% | K-562 leukemia 11.5% | MALME-3M melanoma 38.6% | MDA-MB-231 breast 29% | SF-268 CNS 55.7% | SF-295 CNS 22.5% | UACC-257 melanoma 82.9%
active: NCI-H522 lung 0.174% | COLO 205 colon -5.52% | RXF 393 renal -21.8% | SF-539 CNS -20.9% | M14 melanoma -6.64%

N#Cc1c(NC(=O)NCc2ccccc2)sc2c1CCCC2
inactive: NCI-H23 lung 29% | NCI-H226 lung 29.5% | NCI-H322M lung 42.2% | HOP-62 NSCLC 40.2% | HOP-92 NSCLC 42% | NCI-H522 lung 21.9% | 786-0 renal 35.6% | COLO 205 colon 10.1% | DU-145 prostate 10.1% | K-562 leukemia 14% | MALME-3M melanoma 47.5% | MDA-MB-231 breast 18.8% | SF-268 CNS 46.9% | SF-295 CNS 21% | UACC-257 melanoma 68% | M14 melanoma 10.6%
active: RXF 393 renal 0.0173% | SF-539 CNS -1.85%

N/C(=N\C(N)=N\c1nc2ccccc2s1)c1ccnc(Br)c1
active: NCI-H522 lung 9.9% | SF-295 CNS 5.59% | SF-539 CNS 8.41%
inactive: NCI-H23 lung 44.5% | NCI-H226 lung 60.1% | NCI-H322M lung 97.4% | HOP-62 NSCLC 29.8% | HOP-92 NSCLC 47% | A549/ATCC NSCLC 61.3% | 786-0 renal 32.2% | COLO 205 colon 21.4% | DU-145 prostate 42.7% | K-562 leukemia 14% | MALME-3M melanoma 64.5% | MDA-MB-231 breast 51.7% | RXF 393 renal 15.7% | SF-268 CNS 50% | UACC-257 melanoma 46.2% | M14 melanoma 21.5%

[O-][n+]1c(Cl)cc(Cl)c2ccccc21
inactive: NCI-H23 lung 102% | NCI-H226 lung 104% | NCI-H322M lung 115% | HOP-62 NSCLC 103% | NCI-H460 lung 108% | NCI-H522 lung 104% | A549/ATCC NSCLC 91.9% | COLO 205 colon 107% | DU-145 prostate 113% | K-562 leukemia 85.2% | MALME-3M melanoma 107% | MDA-MB-231 breast 100% | RXF 393 renal 153% | SF-268 CNS 96.7% | SF-295 CNS 103% | SF-539 CNS 125% | UACC-257 melanoma 102% | M14 melanoma 100%

O=C(NCCc1ccccc1)Nc1ccc2cc3ccc(NC(=O)NCCc4ccccc4)cc3nc2c1
inactive: NCI-H23 lung 10.3% | NCI-H226 lung 88.7% | NCI-H322M lung 19.2% | HOP-62 NSCLC 39.4% | HOP-92 NSCLC 68.1% | A549/ATCC NSCLC 73.8% | 786-0 renal 38.4% | COLO 205 colon 10.8% | DU-145 prostate 29.2% | UACC-257 melanoma 85.6% | M14 melanoma 33.8%
active: NCI-H522 lung -10.8% | K-562 leukemia 1.41% | MALME-3M melanoma -13.8% | MDA-MB-231 breast -17.5% | RXF 393 renal -21.5% | SF-268 CNS -54.2% | SF-295 CNS 0.203% | SF-539 CNS -61.7%

Source: PubChem BioAssay (NCI)
